The results in this text go back to PubChem BioAssay (NCI).

The panel holds about 83,000 compounds, 20% with a hit somewhere; the sample as a whole holds those more often.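 Treatment: one concentration, 48 hours, 96-well format. Scoring: percent growth, with anything below 10 considered active.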 Activity calls are given as the source filed them.

One test relates to 786-0 renal. Kind of test: NCI-60 one-dose screen, 48 h (100 = growth as untreated, 0 = no growth, -100 = all killed). To be noted: 10 µM unless noted.
On to `COc1ccc(S(=O)(=O)N2CCCCC2)cc1NC(=O)c1[nH]c(C)c2c1CCCCC2=O`, for which the growth was 32.3% (inactive).
As to `Oc1ccccc1-c1nnc(CNc2ccc(Cl)cc2)o1`, the growth was 36.7% (inactive).
Turning to `CCN=C1C=CC(=C(c2ccc(N)cc2)c2ccc(N(CC)CC)c(C)c2)C=C1`, the growth is -47.2% (active).
In the case of `COc1ccc(S(=O)(=O)N2CC3(COC3)C2)cc1NC(=O)c1[nH]c(C)c2c1CCCCC2=O`, the growth was 56.5% (inactive).
In the case of `Cc1ccc(C2=NN3C(C2)c2cc(Br)ccc2OC32CCN(Cc3ccccc3)CC2)o1` (stereo unspecified), the growth was 103% (inactive).
The same measure, in the same setting: then `Oc1cccc2ccc(N/N=C/c3cc(CN4CCOCC4)c(O)c4ncccc34)nc12`, with 19.4% (inactive); and `CC/C=C\C[C@H](O)C/C=C1/C(=O)C=C[C@@]1(C)C/C=C\CCCC(=O)OC`, with 100% (inactive); and `N#CCCN=Nc1c(O)[nH]c2ccc([N+](=O)[O-])cc12`, with 104% (inactive).
Consider `O=C(N/N=C/c1ccccc1O)c1ccccc1Nc1ccnc(C(F)(F)F)c1`, for which the growth was 0.0938% (active).
On the same count and under the same terms, then `COc1ccc(C2C(C#N)=C(N)Oc3n[nH]c(-c4cccs4)c32)cc1I` (stereo unspecified), with 99.1% (inactive); and `O=S(=O)(Nc1ccc(OC(F)F)cc1)c1ccc(-c2cnc(C3CC3)o2)cc1`, with 84% (inactive); and `O=C1C=C(OCC=C(Cl)Cl)C(=O)c2ccccc21`, with 94.9% (inactive).
Regarding `Cc1cc(C)nc(SC2=C(Nc3ccc(O)cc3)C(=O)N(Cc3ccccc3)C2=O)n1`, the growth is 97.6% [40 µM] (inactive).
Take `Cc1cc2nc(NC(=O)CN3CCN(CCN4C(=O)c5cccc6cccc(c56)C4=O)CC3)sc2cc1C`: the growth is 82.8% (inactive).
In the case of `Cc1ccc2c(C(C[N+](=O)[O-])c3ccccc3F)c(-c3ccccc3)[nH]c2c1` (stereo unspecified), the growth was 56.7% (inactive).
With `CCc1nc(N)nc(N)c1C#CC(C)c1ccc(-c2ccncc2)cc1Cl` (stereo unspecified), the growth was 18.3% (inactive).
`Cc1ccc(NC(=O)C2CCC(CN3CCN(C)CC3)CC2)cc1Nc1nccc(-c2cccnc2)n1` (stereo unspecified): the growth was 98.7% (inactive).
For the compound `CC/C=C\C[C@H]1C/C=C2/C(=O)C=C[C@H]2C/C=C\CCCC(=O)O1`, the growth is 24.7% (inactive).
Still for that read-out and setting: to `Cc1ccc(-c2onc3c(=O)[nH]nc(-c4ccccc4)c23)cc1` belongs 37.1% (inactive).
With `O=c1ccccc(-c2ccc(-c3ccco3)cc2)c1O`, the growth was 10.6% (inactive).
Take `COc1ccc(-c2cc(Nc3ccnc(N4CCOCC4)n3)on2)cc1`: the growth is 35.6% (inactive).
Regarding `Cc1ccccc1COc1ccc(-c2ccnn2-c2ccc(Cl)cc2)cc1`, the growth is 82.8% (inactive).
Regarding `COc1ccc(/C=N/C2=C(C#N)C(c3ccc(N(C)C)cc3)c3ccc4ccccc4c3O2)cc1` (stereo unspecified), the growth is 83.1% (inactive).
Consider `c1ccc(CCNc2ncnc3[nH]ncc23)cc1`, for which the growth was 96.4% (inactive).
As to `CN1CCN(CCCOc2cccc3nc(Nc4ccc(Cl)c(F)c4)ccc23)CC1`, the growth was 64.1% (inactive).
Regarding `FC(F)(F)c1[nH]ncc1-c1nc2ccc3n[nH]c(C#Cc4cccnc4)c3c2c2c1CCCC2`, the growth is 30.7% (inactive).
For `CCOc1nc(-c2ccccc2)cc2c(O)c(C(=O)O)[nH]c(=O)c12`, the growth is 111% (inactive).
For `CCCCn1cnc2c(Sc3c([N+](=O)[O-])ncn3C)nc(N)nc21`, the growth was 104% (inactive).
Take `COc1cc2c(cc1-c1c(C)noc1C)ncc1nc(C3CCCC3)n([C@H](C)COC(F)F)c12`: the growth was 45.9% (inactive).
Consider `CN1CCN(CCCOc2cccc3nc(Nc4cc(Cl)cc(Cl)c4)ccc23)CC1`, for which the growth is 37.3% (inactive).
As to `COc1ccc(CCNc2nc3c(c(=O)n(Cc4ccc(Br)cc4)c(=O)n3C)n2C)cc1OC`, the growth is 102% (inactive).
As to `O=C(/C=C/c1cc(CN2CCOCC2)c(O)c2ncccc12)c1cc(CN2CCOCC2)c(O)c2ncccc12`, the growth is 24.6% (inactive).
Turning to `Nc1nc2ccc3[nH]ncc3c2c2c1CCCC2`, the growth is 6.18% (active).
Still for that read-out and setting: then `C#CCOc1ccc2ncnc(N3CCC(NC(=O)CCl)CC3)c2c1`, with 45.8% [8.25 µM] (inactive); and `CC1=C(O)C(=O)C(C(C#N)(C#N)C(C#N)C#N)C1` (stereo unspecified), with 106% (inactive); and `COc1ccc(CN2c3ccccc3Oc3ccccc32)cc1O`, with 43.2% (inactive).
On to `CN1CCN(c2ccc(Nc3c4ccccc4nc4ccccc34)cc2)CC1`, for which the growth is 102% (inactive).
`CCCCC(=O)OCC1OC(n2cnc3c(=S)nc[nH]c32)C(OC(=O)CCCC)C1OC(=O)CCCC` (stereo unspecified): the growth is 20.5% (inactive).

Another test relates to COLO 205 colon. The test is described as above. The note with it: 10 µM unless noted.
As for `COc1ccc(S(=O)(=O)N2CCCCC2)cc1NC(=O)c1[nH]c(C)c2c1CCCCC2=O`, the growth was 22.9% (inactive).
`Oc1ccccc1-c1nnc(CNc2ccc(Cl)cc2)o1`: the growth was 14.8% (inactive).
For `CCN=C1C=CC(=C(c2ccc(N)cc2)c2ccc(N(CC)CC)c(C)c2)C=C1`, the growth was -43.1% (active).
With `COc1ccc(S(=O)(=O)N2CC3(COC3)C2)cc1NC(=O)c1[nH]c(C)c2c1CCCCC2=O`, the growth was 37.5% (inactive).
On to `Cc1ccc(C2=NN3C(C2)c2cc(Br)ccc2OC32CCN(Cc3ccccc3)CC2)o1` (stereo unspecified), for which the growth is 105% (inactive).
Same read-out and setting: to `Oc1cccc2ccc(N/N=C/c3cc(CN4CCOCC4)c(O)c4ncccc34)nc12` belongs 12.2% (inactive); to `CC/C=C\C[C@H](O)C/C=C1/C(=O)C=C[C@@]1(C)C/C=C\CCCC(=O)OC`, 113% (inactive); to `N#CCCN=Nc1c(O)[nH]c2ccc([N+](=O)[O-])cc12`, 109% (inactive).
`O=C(N/N=C/c1ccccc1O)c1ccccc1Nc1ccnc(C(F)(F)F)c1`: the growth is 14.7% (inactive).
Same read-out and setting: then `COc1ccc(C2C(C#N)=C(N)Oc3n[nH]c(-c4cccs4)c32)cc1I` (stereo unspecified), with 117% (inactive); and `O=S(=O)(Nc1ccc(OC(F)F)cc1)c1ccc(-c2cnc(C3CC3)o2)cc1`, with 97.2% (inactive).
Still for that read-out and setting: to `O=C1C=C(OCC=C(Cl)Cl)C(=O)c2ccccc21` belongs 137% (inactive); to `Cc1cc(C)nc(SC2=C(Nc3ccc(O)cc3)C(=O)N(Cc3ccccc3)C2=O)n1`, 108% [40 µM] (inactive); to `Cc1cc2nc(NC(=O)CN3CCN(CCN4C(=O)c5cccc6cccc(c56)C4=O)CC3)sc2cc1C`, 99.6% (inactive).
In the case of `Cc1ccc2c(C(C[N+](=O)[O-])c3ccccc3F)c(-c3ccccc3)[nH]c2c1` (stereo unspecified), the growth was 32.3% (inactive).
On the same count and under the same terms, then `CCc1nc(N)nc(N)c1C#CC(C)c1ccc(-c2ccncc2)cc1Cl` (stereo unspecified), with 12.3% (inactive); and `Cc1ccc(NC(=O)C2CCC(CN3CCN(C)CC3)CC2)cc1Nc1nccc(-c2cccnc2)n1` (stereo unspecified), with 94.4% (inactive).
`CC/C=C\C[C@H]1C/C=C2/C(=O)C=C[C@H]2C/C=C\CCCC(=O)O1`: the growth is 6.26% (active).
Same read-out and setting: then `Cc1ccc(-c2onc3c(=O)[nH]nc(-c4ccccc4)c23)cc1`, with 7.07% (active).
As to `O=c1ccccc(-c2ccc(-c3ccco3)cc2)c1O`, the growth was 26.3% (inactive).
As to `COc1ccc(-c2cc(Nc3ccnc(N4CCOCC4)n3)on2)cc1`, the growth was 2.68% (active).
Turning to `Cc1ccccc1COc1ccc(-c2ccnn2-c2ccc(Cl)cc2)cc1`, the growth is 71.2% (inactive).
For `COc1ccc(/C=N/C2=C(C#N)C(c3ccc(N(C)C)cc3)c3ccc4ccccc4c3O2)cc1` (stereo unspecified), the growth was 101% (inactive).
On the same count and under the same terms, then `c1ccc(CCNc2ncnc3[nH]ncc23)cc1`, with 114% (inactive); and `CN1CCN(CCCOc2cccc3nc(Nc4ccc(Cl)c(F)c4)ccc23)CC1`, with -54.7% (active); and `FC(F)(F)c1[nH]ncc1-c1nc2ccc3n[nH]c(C#Cc4cccnc4)c3c2c2c1CCCC2`, with 33.4% (inactive).
With `CCOc1nc(-c2ccccc2)cc2c(O)c(C(=O)O)[nH]c(=O)c12`, the growth is 118% (inactive).
For the compound `CCCCn1cnc2c(Sc3c([N+](=O)[O-])ncn3C)nc(N)nc21`, the growth is 100% (inactive).
With `COc1cc2c(cc1-c1c(C)noc1C)ncc1nc(C3CCCC3)n([C@H](C)COC(F)F)c12`, the growth is 23.9% (inactive).
On the same count and under the same terms, to `CN1CCN(CCCOc2cccc3nc(Nc4cc(Cl)cc(Cl)c4)ccc23)CC1` belongs -67.4% (active).
As to `COc1ccc(CCNc2nc3c(c(=O)n(Cc4ccc(Br)cc4)c(=O)n3C)n2C)cc1OC`, the growth is 103% (inactive).
Regarding `O=C(/C=C/c1cc(CN2CCOCC2)c(O)c2ncccc12)c1cc(CN2CCOCC2)c(O)c2ncccc12`, the growth is 30.2% (inactive).
`Nc1nc2ccc3[nH]ncc3c2c2c1CCCC2`: the growth is -19% (active).
The same measure, in the same setting: then `C#CCOc1ccc2ncnc(N3CCC(NC(=O)CCl)CC3)c2c1`, with 82.5% [8.25 µM] (inactive); and `CC1=C(O)C(=O)C(C(C#N)(C#N)C(C#N)C#N)C1` (stereo unspecified), with 105% (inactive); and `COc1ccc(CN2c3ccccc3Oc3ccccc32)cc1O`, with 91.3% (inactive).
In the case of `CN1CCN(c2ccc(Nc3c4ccccc4nc4ccccc34)cc2)CC1`, the growth is 114% (inactive).
As to `CCCCC(=O)OCC1OC(n2cnc3c(=S)nc[nH]c32)C(OC(=O)CCCC)C1OC(=O)CCCC` (stereo unspecified), the growth was 38.8% (inactive).
